# Measurements from PubChem BioAssay.
# Calls of active or inactive are those of the source.
# What was measured:
# [1] = test system: Plasmodium falciparum Sir2 (PF13_0152, Sir2A); experiment: Plasmodium falciparum Sir2A binding compounds – biochemical, small-molecule microarray, 635 nm fluorescence, primary screen (AID 1098); settings: fluorescence 635 nm, higher = more signal;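 note: score merges spot fluorescence intensity with its signal-to-noise ratio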
# [2] = probe aDKK1 binding to arrayed compounds – biochemical, biotinylated probe, 635/667 nm fluorescence, primary screen (AID 1099); settings: small-molecule microarray, higher = more signal;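 note: score merges 667nm spot fluorescence with signal to noise across triplicate slides; reference of the scale not given here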
# [3] = probe aCHRDL2 binding to arrayed compounds – biochemical, biotinylated probe, 635/667 nm fluorescence, primary screen (AID 1100); settings: small-molecule microarray, higher = more signal
# [4] = change in splice reporter luminescence, either direction, cell-based, HEK293, spliceosome inhibition project, primary screen (AID 1101); settings: HEK293 splicing luciferase reporter, 24 h, higher = more signal, called active from +8 up or from −8 down;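 note: HEK293 cells carrying a splicing-competent luciferase reporter gene; test concentration not given here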
# [5] = biological target: Fibroblast growth factor 10 (Homo sapiens) (UniProt O15520); experiment: compounds binding fibroblast growth factor 10 – biochemical, small-molecule microarray, 635 nm fluorescence, primary screen (AID 1102); settings: FGF10 binding, fluorescence 635 nm, higher = more signal
# [6] = test system: glycogen synthase kinase-3 (GSK3A per assay name; protocol says GSK3B); experiment: compounds binding glycogen synthase kinase-3 – biochemical, small-molecule microarray, 635 nm fluorescence, GSK3A, primary screen (AID 1103); settings: fluorescence 635 nm, higher = more signal; note: the record names both GSK3A and GSK3B
# [7] = biological target: Epidermal growth factor receptor (Homo sapiens) (UniProt P00533); experiment: compounds binding epidermal growth factor receptor – biochemical, small-molecule microarray, 635 nm fluorescence, primary screen (AID 1104); settings: EGFR binding, higher = more signal;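 note: score merges 667 nm emission intensity with spot signal to noise over triplicate slides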
# [8] = biological target: Follistatin-related protein 3 (Homo sapiens) (UniProt O95633); experiment: compounds binding follistatin-related protein 3 – biochemical, small-molecule microarray, 635 nm fluorescence, primary screen (AID 1105); settings: FSTL3 binding, higher = more signal;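 note: score merges emission near 667 nm and signal to noise per printed spot across three slides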
# [9] = biological target: Dickkopf-related protein 1 (Homo sapiens) (UniProt O94907); experiment: small molecules binding DKK1 protein – biochemical, small-molecule microarray, 635 nm fluorescence scan, primary screen (AID 1106); settings: higher = more signal;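 note: score merges emission near 667 nm with signal to noise over three replicate slides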
# [10] = test system: Inhibin beta A chain (activin A); experiment: small molecules binding activin A – biochemical, small-molecule microarray, 635 nm fluorescence scan, primary screen (AID 1107); settings: INHBA, higher = more signal;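 note: mouse activin A protein probed at 4.33 µg/mL on printed slides; score merges bound-protein fluorescence near 667 nm with spot signal-to-noise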
# Chain of Epidermal growth factor receptor (Homo sapiens) (P00533 whole entry, looked up): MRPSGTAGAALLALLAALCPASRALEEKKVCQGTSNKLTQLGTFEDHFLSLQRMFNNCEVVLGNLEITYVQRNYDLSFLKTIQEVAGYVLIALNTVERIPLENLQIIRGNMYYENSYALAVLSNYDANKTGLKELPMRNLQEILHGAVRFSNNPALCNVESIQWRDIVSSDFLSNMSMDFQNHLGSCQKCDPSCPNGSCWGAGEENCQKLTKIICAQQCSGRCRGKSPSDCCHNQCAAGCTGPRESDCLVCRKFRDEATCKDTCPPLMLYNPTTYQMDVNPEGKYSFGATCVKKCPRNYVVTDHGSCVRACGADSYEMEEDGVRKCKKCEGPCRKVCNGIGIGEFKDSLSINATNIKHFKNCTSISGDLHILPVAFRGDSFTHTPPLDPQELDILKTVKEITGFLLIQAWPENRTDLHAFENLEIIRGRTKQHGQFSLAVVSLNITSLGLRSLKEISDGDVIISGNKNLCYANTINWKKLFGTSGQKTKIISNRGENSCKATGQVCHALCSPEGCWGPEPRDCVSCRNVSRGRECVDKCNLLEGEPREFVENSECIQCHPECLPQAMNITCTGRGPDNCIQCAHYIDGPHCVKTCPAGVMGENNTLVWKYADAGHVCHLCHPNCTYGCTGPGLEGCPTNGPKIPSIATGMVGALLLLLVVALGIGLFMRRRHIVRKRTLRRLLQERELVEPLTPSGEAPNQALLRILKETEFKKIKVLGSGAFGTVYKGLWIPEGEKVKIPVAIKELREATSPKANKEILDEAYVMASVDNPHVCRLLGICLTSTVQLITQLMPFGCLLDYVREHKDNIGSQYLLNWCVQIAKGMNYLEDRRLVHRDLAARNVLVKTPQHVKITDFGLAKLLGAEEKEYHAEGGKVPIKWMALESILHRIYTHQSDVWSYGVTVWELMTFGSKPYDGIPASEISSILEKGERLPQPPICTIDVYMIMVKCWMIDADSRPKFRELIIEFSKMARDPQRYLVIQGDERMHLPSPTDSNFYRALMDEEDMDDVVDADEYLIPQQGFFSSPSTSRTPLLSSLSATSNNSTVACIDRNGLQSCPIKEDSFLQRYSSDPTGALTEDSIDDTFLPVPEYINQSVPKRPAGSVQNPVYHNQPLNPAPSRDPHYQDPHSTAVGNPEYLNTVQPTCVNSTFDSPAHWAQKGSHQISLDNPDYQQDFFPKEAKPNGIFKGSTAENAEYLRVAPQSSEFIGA
# Chain of Dickkopf-related protein 1 (Homo sapiens) (O94907 whole entry, looked up): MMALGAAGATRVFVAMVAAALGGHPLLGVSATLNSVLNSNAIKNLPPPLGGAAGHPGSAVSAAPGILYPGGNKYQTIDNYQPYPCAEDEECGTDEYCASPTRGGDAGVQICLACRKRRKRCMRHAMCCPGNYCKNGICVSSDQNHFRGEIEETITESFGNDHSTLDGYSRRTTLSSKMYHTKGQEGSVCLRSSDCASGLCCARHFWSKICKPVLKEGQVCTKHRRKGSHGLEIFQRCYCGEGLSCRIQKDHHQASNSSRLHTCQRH
# Chain of Follistatin-related protein 3 (Homo sapiens) (O95633 whole entry, looked up): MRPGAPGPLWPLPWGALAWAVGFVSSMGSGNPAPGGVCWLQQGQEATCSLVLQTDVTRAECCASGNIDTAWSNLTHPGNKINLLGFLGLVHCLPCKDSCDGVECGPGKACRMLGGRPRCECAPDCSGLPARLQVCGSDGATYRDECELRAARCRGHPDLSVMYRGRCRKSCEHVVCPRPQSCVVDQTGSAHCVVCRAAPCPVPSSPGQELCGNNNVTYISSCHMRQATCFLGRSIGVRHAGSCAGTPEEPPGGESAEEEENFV
# Chain of Fibroblast growth factor 10 (Homo sapiens) (O15520 whole entry, looked up): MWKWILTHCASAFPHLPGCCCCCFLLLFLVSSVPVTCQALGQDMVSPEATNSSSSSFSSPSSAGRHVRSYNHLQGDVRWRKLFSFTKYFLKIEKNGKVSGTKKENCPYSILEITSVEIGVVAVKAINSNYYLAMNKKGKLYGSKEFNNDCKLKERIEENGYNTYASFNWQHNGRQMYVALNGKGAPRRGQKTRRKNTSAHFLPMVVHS
Compound,composite z-score [1],composite z-score [2],composite z-score [3],z-score [4],composite z-score [5],composite z-score [6],composite z-score [7],composite z-score [8],composite z-score [9],composite z-score [10]
O=C1C2C=CC(C(O)c3ccc(F)cc3)N(Nc3ccc([N+](=O)[O-])cc3)C2C(=O)N1c1ccccc1 (stereo not given),1.38,0.343,0.839,0.516 (inactive),0.638,1.07,-0.125,0.558,-0.272,0.556
COc1ccc([Si](C)(C)[C@H]2[C@H](CC(=O)N3CCC[C@H]3CO)O[C@@]3(C(=O)N(Cc4cccc(N5CCOC5=O)c4)c4ccccc43)[C@@H]2C)cc1,0.927,-0.195,-0.425,-0.298 (inactive),0.578,0.712,0.909,1.3,0.437,1.11
[N-]=[N+]=NCc1ccccc1[C@@H]1OC(c2ccc(OCCCO)cc2)=N[C@]1(CCS(=O)(=O)c1ccccc1)C(N)=O,1.32,0.775,1.01,0.25 (inactive),1.6,1.32,0.588,1.41,1.47,1.3
COC(=O)c1c2oc(c1C(=O)OC)C(=O)N[C@@H](C(C)C)Cn1cc(nn1)C1(CCCCC1)NC(=O)N[C@H](CO)CC2,1.68,-0.324,-0.288,0.343 (inactive),0.408,0.0356,-0.375,-0.0824,0.145,-0.462
CC(C)[Si](C#CCCCC#N)(O[C@H](c1ccccc1)c1cn(Cc2cccc(Cl)c2)nn1)C(C)C,0.397,-0.0654,-0.594,-1.64 (inactive),0.483,1.18,0.376,1.11,0.968,-0.018
C=CC[C@]12N=C(c3ccc(OCCCO)cc3)O[C@H]1c1ccccc1N(CCS(=O)(=O)c1ccccc1)C2=O,1.43,0.419,0.777,-2.04 (inactive),0.374,1.3,0.595,1.11,0.694,1.26
Cc1ccc(S(=O)(=O)N2C[C@@H](C(=O)O)[C@H](Sc3ccccc3)C[C@H]2c2ccccc2)cc1,1.47,0.707,0.999,1.64 (inactive),1.15,0.586,0.14,1.29,-0.503,0.49
CCOC(=O)C[C@H]1[C@H](OC(=O)c2ccc(C(=O)c3ccccc3)cc2)[C@@H](NC(=O)c2ccccc2)c2cc(OCCCO)ccc2N1C(=O)c1ccccc1,0.576,0.188,-0.0053,0.0733 (inactive),0.656,0.0643,0.168,0.84,0.112,0.136
CC=CC(O)C1C=CC2C(=O)N(C)C(=O)C2N1N(c1ccccc1)c1ccccc1 (stereo not given),0.293,-0.0262,0.211,1.06 (inactive),0.128,-0.343,1.19,-0.315,0.653,1.12
COc1cc(CO)cc(I)c1O[C@H]1C=C(C(=O)NCCO)C[C@@H](N(C(=O)c2cc3ccccc3oc2=O)C2CCCCCC2)[C@@H]1O,1.09,-0.28,-0.302,-1.33 (inactive),0.968,-0.314,0.338,0.348,0.306,-0.0101
CCCC=C(CCC)[C@@H](NC(=O)OCC(C)C)c1ccccc1,0.32,0.907,1.34,-1.82 (inactive),0.497,0.659,0.111,0.663,-0.0115,0.622
O=C(NC1CC1)[C@@H]1c2ccccc2C(=O)N(Cc2cc(F)cc(C(F)(F)F)c2)[C@H]1c1ccc(CO)cc1,1.62,-0.284,0.447,0.191 (inactive),-0.216,0.296,-1.18,-0.317,-0.666,-0.142
C=CC[C@]1(C(=O)NCc2ccccc2)N=C(c2ccc(OCCCO)cc2)O[C@H]1c1ccccc1CN=[N+]=[N-],1.51,0.709,0.899,-0.169 (inactive),1.19,1.24,0.171,1.39,0.607,0.835
CC[C@@H]1C=C(C(=O)O)[C@H](c2ccc(C)cc2)N1S(=O)(=O)c1ccc(C)cc1,0.66,0.0882,0.335,0.243 (inactive),0.227,0.745,-0.0708,0.534,-0.357,0.236
COc1ccc(C#Cc2ccc3c(c2)[C@]2(C(=O)N3)[C@H](c3ccc(O)cc3)N3[C@H](c4ccccc4)[C@H](c4ccccc4)OC(=O)[C@H]3[C@@H]2C(=O)N2CCc3cc(OC)c(OC)cc3C2)cc1,1.46,-0.157,-0.208,1.34 (inactive),0.768,1.26,0.469,0.853,0.31,0.155
C=C(C)[C@@H]1CC=C(C(O)C2C=CC3C(=O)NC(=O)C3N2Nc2ccc(Cl)cc2Cl)CC1 (stereo not given in full),0.576,0.802,1.3,0.172 (inactive),0.276,0.289,0.433,1.06,0.414,1.66
CC(=O)n1cc(C(O)C2C=CC3C(=O)NC(=O)C3N2Nc2ccccn2)c2ccccc21 (stereo not given),0.452,-0.0908,0.0413,2.28 (inactive),0.168,0.0973,0.523,0.225,0.339,0.709
NC(=O)[C@@H]1[C@H]2C(=O)O[C@H](c3ccccc3)[C@H](c3ccccc3)N2[C@H](c2ccc(O)cc2)[C@@]12C(=O)Nc1ccc(C#CC3=CCCCC3)cc12,0.735,-0.0562,-0.42,-2.28 (inactive),0.676,0.439,-0.122,0.31,-0.333,0.763
O=C1OCC=C[C@H]2OC34C=CCN(CCN5CCOCC5)C(=O)[C@H]3N(CCO)C(=O)[C@@H]4[C@@H]12 (stereo not given in full),1.47,-0.0283,-0.224,0.308 (inactive),-0.787,0.0559,-0.14,0.241,-0.0563,0.0758
C=CCC(OC(C)=O)[C@@H]1[C@@H](N(Cc2ccc(-c3ccccc3)cc2)C(=O)Cc2ccc(F)cc2)c2cc(OCCCO)ccc2N1C(=O)c1ccc2ccccc2c1 (stereo not given in full),-0.352,-0.0183,0.345,-0.519 (inactive),0.0036,0.0557,0.0144,0.268,-0.4,1.18
CC(C)NC(=O)[C@@H]1c2ccccc2C(=O)N(C(C)C)[C@H]1c1ccc(CO)cc1,-0.509,-0.29,0.91,-0.0664 (inactive),-0.633,0.134,-1,-0.994,-1.72,-0.751
OCCCC1=CC(C2CC2)N(Cc2cccc(OC(F)(F)F)c2)CC1 (stereo not given),1.13,-0.454,-0.286,0.0563 (inactive),-0.963,-0.798,-0.651,-0.556,0.161,0.526
O=C(CS)NCCCCCNC(=O)[C@H]1C[C@H]2C(=O)NCC(=O)N2[C@H]1c1cccc(OCCO)c1,1.59,-0.248,0.504,-0.957 (inactive),-0.0137,-1.11,-0.538,0.101,0.129,-0.462
COC(=O)[C@@]1(Cc2ccc(OC)cc2)[C@H]2c3cc(C(=O)N4CCCC4)n(Cc4nc5ccccc5[nH]4)c3C[C@H]2CN1C(=O)c1ccccc1,1.36,1.48,1.34,-1.29 (inactive),0.77,0.54,0.206,1.05,-0.49,1.28
O=C1[C@H]2C=C(I)[C@H](C[C@@H]2OCCCCO)[C@@]12CO2,1.15,-0.0509,0.0634,0.0898 (inactive),-0.0509,0.0622,-0.15,-0.0542,0.062,0.873
O=C(NC1CC1)[C@@H]1c2ccccc2C(=O)N(C2Cc3ccccc3C2)[C@H]1c1ccc(CO)cc1,0.188,-0.053,0.438,0.199 (inactive),0.467,1.3,0.473,0.53,0.951,0.338
COc1ccc(C(O)C2C=CC3C(=O)N(C)C(=O)C3N2NC(=O)OC(C)(C)C)c2ccccc12 (stereo not given),1.47,0.578,1.01,1.41 (inactive),1.16,1.27,0.138,1.32,-0.557,0.441
